# Assay results: PubChem BioAssay AID1159580 (chemical genetic matrix, 2015)
# Out of some 5,500 compounds screened, about 2,000 (36%) were called active. Inconclusive results (about 18%) are left out. This is one part of the list. Unmarked numbers belong to inactive results. Rule as the data show it: active = normalized growth mostly below about 0.91 (no sharp cut-off); inconclusive = no clear call, values can overlap the other calls; inactive = mostly above about 0.92.
# Test: chemical genetic growth profiling, strain panel (AID 1159580);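 also: tested at 20 µM; growth read once vehicle control cultures reached saturation at 30 °C; 1 = growth at the plate median or of vehicle wells; lower values mean less growth of the strain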
# Details: growth OD
# [1] = S. cerevisiae deletion strains, locus YAL013W, strain DEP1, hits give low values
# [2] = S. cerevisiae deletion strains, locus YJR075W, strain HOC1, hits give low values
# [3] = S. cerevisiae deletion strains, locus YMR263W, strain SAP30, hits give low values
# [4] = S. cerevisiae deletion strains, locus YNL153C, strain GIM3, hits give low values
# [5] = S. cerevisiae deletion strains, locus YNL322C, strain KRE1, hits give low values
# [6] = S. cerevisiae deletion strains, locus YPL055C, strain LGE1, hits give low values
# [7] = S. cerevisiae deletion strains, locus YDL101C, strain DUN1, hits give low values
# [8] = S. cerevisiae deletion strains, locus YHR030C, strain SLT2, hits give low values
compound,measurement,setting,value
C[C@@H](NC(=O)/C(C#N)=C/c1ccc(O)c(O)c1)c1ccccc1,normalized growth,[1],0.997
same,normalized growth,"S. cerevisiae deletion strains, locus YAL040C, strain CLN3, hits give low values",0.993
same,normalized growth,"S. cerevisiae deletion strains, locus YCL061C, strain MRC1 (second series), hits give low values",0.983
same,normalized growth,"S. cerevisiae deletion strains, locus YDR363W, strain ESC2, hits give low values",1.01
same,normalized growth,"S. cerevisiae deletion strains, locus YER002W, strain NOP16, hits give low values",0.998
same,normalized growth,[2],0.963
same,normalized growth,[3],1
same,normalized growth,"S. cerevisiae deletion strains, locus YMR307W, strain GAS1, hits give low values",1.01
same,normalized growth,[4],0.978
same,normalized growth,"S. cerevisiae deletion strains, locus YNL175C, strain NOP13, hits give low values",1
same,normalized growth,"S. cerevisiae deletion strains, locus YNL197C, strain WHI3, hits give low values",1
same,normalized growth,"S. cerevisiae deletion strains, locus YNL224C, strain SQS1, hits give low values",1.01
same,normalized growth,[5],1.01
same,normalized growth,"S. cerevisiae deletion strains, locus YOR083W, strain WHI5 (second series), hits give low values",1.01
same,normalized growth,[6],0.932
CCCc1cc(=O)oc2cc(OCC(=O)OCC)ccc12,normalized growth,[1],0.997
same,normalized growth,"S. cerevisiae deletion strains, locus YBR229C, strain ROT2, hits give low values",0.971
same,normalized growth,[7],0.945
same,normalized growth,"S. cerevisiae deletion strains, locus YDR150W, strain NUM1, hits give low values",0.986
same,normalized growth,"S. cerevisiae deletion strains, locus YEL061C, strain CIN8, hits give low values",0.963
same,normalized growth,"S. cerevisiae deletion strains, locus YGR078C, strain PAC10, hits give low values",0.985
same,normalized growth,[8],0.759
same,normalized growth,"S. cerevisiae deletion strains, locus YHR087W, strain rtc3, hits give low values",0.963
same,normalized growth,"S. cerevisiae deletion strains, locus YJL187C, strain SWE1, hits give low values",0.991
same,normalized growth,"S. cerevisiae deletion strains, locus YJR043C, strain POL32, hits give low values",1
same,normalized growth,[2],0.972
same,normalized growth,"S. cerevisiae deletion strains, locus YKL190W, strain CNB1, hits give low values",0.995
same,normalized growth,"S. cerevisiae deletion strains, locus YLR039C, strain RIC1, hits give low values",0.925
same,normalized growth,"S. cerevisiae deletion strains, locus YLR058C, strain SHM2 (second series), hits give low values",0.991
same,normalized growth,"S. cerevisiae deletion strains, locus YLR085C, strain ARP6, hits give low values",0.913
same,normalized growth,"S. cerevisiae deletion strains, locus YLR262C, strain YPT6, hits give low values",0.958
same,normalized growth,"S. cerevisiae deletion strains, locus YML094W, strain GIM5, hits give low values",0.883
same,normalized growth,"S. cerevisiae deletion strains, locus YMR219W, strain ESC1, hits give low values",0.987
same,normalized growth,[3],1.03
same,normalized growth,[4],0.98
same,normalized growth,"S. cerevisiae deletion strains, locus YNL298W, strain CLA4 (second series), hits give low values",0.961
same,normalized growth,[5],0.995
same,normalized growth,"S. cerevisiae deletion strains, locus YNR030W, strain Alg12, hits give low values",0.965
same,normalized growth,"S. cerevisiae deletion strains, locus YOL006C, strain TOP1, hits give low values",0.864
same,normalized growth,[6],0.922
same,normalized growth,"S. cerevisiae deletion strains, locus YPL241C, strain CIN2, hits give low values",1.04
same,normalized growth,"S. cerevisiae deletion strains, locus YPR135W, strain CTF4, hits give low values",0.82
same,normalized growth,"S. cerevisiae strains, strain wild type, hits give low values",0.99
Cc1nn(-c2cccc(Cl)c2)c2oc(=O)cc(C(F)(F)F)c12,normalized growth,"S. cerevisiae deletion strains, locus YAR019C, strain CDC15, hits give low values",0.977
same,normalized growth,"S. cerevisiae deletion strains, locus YBL105C, strain PKC1, hits give low values",0.966
same,normalized growth,"S. cerevisiae deletion strains, locus YBR135W, strain CKS1, hits give low values",0.975
same,normalized growth,"S. cerevisiae deletion strains, locus YBR136W, strain MEC1, hits give low values",0.974
same,normalized growth,"S. cerevisiae deletion strains, locus YBR160W, strain CDC28, hits give low values",0.974
same,normalized growth,"S. cerevisiae deletion strains, locus YDL017W, strain CDC7, hits give low values",0.968
same,normalized growth,"S. cerevisiae deletion strains, locus YDL028C, strain MPS1, hits give low values",0.979
same,normalized growth,[7],0.961
same,normalized growth,"S. cerevisiae deletion strains, locus YDL108W, strain KIN28, hits give low values",0.968
same,normalized growth,"S. cerevisiae deletion strains, locus YDL132W, strain cdc53, hits give low values",0.972
same,normalized growth,"S. cerevisiae deletion strains, locus YDL214C, strain PRR2, hits give low values",0.609 (active)
same,normalized growth,"S. cerevisiae deletion strains, locus YDR052C, strain DBF4, hits give low values",0.96
same,normalized growth,"S. cerevisiae deletion strains, locus YDR054C, strain cdc34, hits give low values",0.973
same,normalized growth,"S. cerevisiae deletion strains, locus YDR226W, strain ADK1, hits give low values",0.962
same,normalized growth,"S. cerevisiae deletion strains, locus YDR477W, strain SNF1, hits give low values",0.566 (active)
same,normalized growth,"S. cerevisiae deletion strains, locus YER123W, strain YCK3, hits give low values",0.342 (active)
same,normalized growth,"S. cerevisiae deletion strains, locus YER133W, strain GLC7, hits give low values",0.48 (active)
same,normalized growth,"S. cerevisiae deletion strains, locus YFL009W, strain cdc4, hits give low values",0.964
same,normalized growth,"S. cerevisiae deletion strains, locus YFL029C, strain CAK1, hits give low values",0.976
same,normalized growth,"S. cerevisiae deletion strains, locus YFR003C, strain YPI1, hits give low values",0.966
same,normalized growth,"S. cerevisiae deletion strains, locus YFR019W, strain FAB1, hits give low values",0.572 (active)
same,normalized growth,"S. cerevisiae deletion strains, locus YFR028C, strain CDC14, hits give low values",0.971
same,normalized growth,"S. cerevisiae deletion strains, locus YGR040W, strain KSS1, hits give low values",0.654 (active)
same,normalized growth,"S. cerevisiae deletion strains, locus YGR052W, strain FMP48, hits give low values",0.538 (active)
same,normalized growth,"S. cerevisiae deletion strains, locus YGR092W, strain DBF2, hits give low values",0.367 (active)
same,normalized growth,[8],0.154 (active)
same,normalized growth,"S. cerevisiae deletion strains, locus YHR079C, strain IRE1, hits give low values",0.231 (active)
same,normalized growth,"S. cerevisiae deletion strains, locus YHR082C, strain KSP1, hits give low values",0.508 (active)
same,normalized growth,"S. cerevisiae deletion strains, locus YHR205W, strain SCH9, hits give low values",0.615
same,normalized growth,"S. cerevisiae deletion strains, locus YIL147C, strain SLN1, hits give low values",0.976
same,normalized growth,"S. cerevisiae deletion strains, locus YJL095W, strain BCK1, hits give low values",0.359 (active)
same,normalized growth,"S. cerevisiae deletion strains, locus YJL128C, strain PBS2, hits give low values",0.95
same,normalized growth,"S. cerevisiae deletion strains, locus YJL157C, strain FAR1, hits give low values",0.467 (active)
same,normalized growth,"S. cerevisiae deletion strains, locus YJR016C, strain ILV3, hits give low values",0.976
same,normalized growth,"S. cerevisiae deletion strains, locus YJR066W, strain TOR1 (second series), hits give low values",0.552 (active)
same,normalized growth,"S. cerevisiae deletion strains, locus YJR066W, strain TOR1, hits give low values",0.343 (active)
same,normalized growth,"S. cerevisiae deletion strains, locus YKL048C, strain ELM1, hits give low values",0.753 (active)
same,normalized growth,"S. cerevisiae deletion strains, locus YKL067W, strain YNK1, hits give low values",0.705 (active)
same,normalized growth,"S. cerevisiae deletion strains, locus YKL101W, strain HSL1, hits give low values",0.776
same,normalized growth,"S. cerevisiae deletion strains, locus YKL193C, strain SDS22, hits give low values",0.975
same,normalized growth,"S. cerevisiae deletion strains, locus YKL203C, strain TOR2, hits give low values",0.614 (active)
same,normalized growth,"S. cerevisiae deletion strains, locus YLR113W, strain HOG1, hits give low values",0.35 (active)
same,normalized growth,"S. cerevisiae deletion strains, locus YLR133W, strain CKI1, hits give low values",0.545 (active)
same,normalized growth,"S. cerevisiae deletion strains, locus YLR403W, strain SFP1, hits give low values",0.393 (active)
same,normalized growth,"S. cerevisiae deletion strains, locus YML070W, strain DAK1, hits give low values",0.515 (active)
same,normalized growth,"S. cerevisiae deletion strains, locus YMR001C, strain CDC5, hits give low values",0.962
same,normalized growth,"S. cerevisiae deletion strains, locus YMR205C, strain PFK2 (second series), hits give low values",0.78
same,normalized growth,"S. cerevisiae deletion strains, locus YMR277W, strain FCP1, hits give low values",0.98
same,normalized growth,"S. cerevisiae deletion strains, locus YNL006W, strain LST8, hits give low values",0.977
same,normalized growth,"S. cerevisiae deletion strains, locus YNL020C, strain ARK1, hits give low values",0.574 (active)
same,normalized growth,"S. cerevisiae deletion strains, locus YNL161W, strain CBK1, hits give low values",0.968
same,normalized growth,"S. cerevisiae deletion strains, locus YNL183C, strain NPR1, hits give low values",0.464 (active)
same,normalized growth,"S. cerevisiae deletion strains, locus YNL207W, strain RIO2, hits give low values",0.963
same,normalized growth,"S. cerevisiae deletion strains, locus YNL222W, strain SSU72, hits give low values",0.975
same,normalized growth,"S. cerevisiae deletion strains, locus YNL307C, strain MCK1 (second series), hits give low values",0.536 (active)
same,normalized growth,"S. cerevisiae deletion strains, locus YOL078W, strain AVO1, hits give low values",0.97
same,normalized growth,"S. cerevisiae deletion strains, locus YOL136C, strain PFK27, hits give low values",0.342 (active)
same,normalized growth,"S. cerevisiae deletion strains, locus YOR061W, strain CKA2, hits give low values",0.681
same,normalized growth,"S. cerevisiae deletion strains, locus YOR119C, strain RIO1, hits give low values",0.544 (active)
same,normalized growth,"S. cerevisiae deletion strains, locus YOR231W, strain MKK1, hits give low values",0.501 (active)
same,normalized growth,"S. cerevisiae deletion strains, locus YOR329C, strain SCD5, hits give low values",0.964
same,normalized growth,"S. cerevisiae deletion strains, locus YPL031C, strain PHO85, hits give low values",0.535 (active)
same,normalized growth,"S. cerevisiae deletion strains, locus YPL153C, strain RAD53, hits give low values",0.6 (active)
same,normalized growth,"S. cerevisiae deletion strains, locus YPL204W, strain HRR25, hits give low values",0.469 (active)
same,normalized growth,"S. cerevisiae deletion strains, locus YPL209C, strain IPL1, hits give low values",0.972
same,normalized growth,"S. cerevisiae deletion strains, locus YPL256C, strain CLN2, hits give low values",0.201 (active)
same,normalized growth,"S. cerevisiae deletion strains, locus YPR025C, strain CCL1, hits give low values",0.968
same,normalized growth,"S. cerevisiae deletion strains, locus YPR106W, strain ISR1, hits give low values",0.979
same,normalized growth,"S. cerevisiae deletion strains, locus YPR111W, strain DBF20, hits give low values",0.96
same,normalized growth,"S. cerevisiae deletion strains, strain NNK1, hits give low values",0.978
same,normalized growth,"S. cerevisiae deletion strains, strain TSCII, hits give low values",0.967
